From PubChem BioAssay (NCATS)
Inconclusive results are not listed. A call without a number means that no potency is given here. Activity calls are given as the source filed them. The call rests on the fitted dose curve.

Target: Atrial natriuretic peptide receptor 1 (Homo sapiens) (UniProt P16066)
Assay: Natriuretic polypeptide receptor (hNpr1) antagonism - Pilot screen (AID 1347049);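 further: agonist-evoked cGMP luminescence read 20 min after hNppA addition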
Conditions: hNpr1 cells, antagonist mode cGMP read-out; series mostly up to 57.5 µM
How it was run: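 HEK293 cells expressing hNpr1 and GloSensor cGMP luciferase, 1500/well, loaded with 2% GloSensor reagent 2 h, compound 30 min at room temperature; luminescence read before and 20 min after 0.1 nM hNppA stimulation.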

Sequence of Atrial natriuretic peptide receptor 1 (Homo sapiens) (P16066 whole entry, looked up): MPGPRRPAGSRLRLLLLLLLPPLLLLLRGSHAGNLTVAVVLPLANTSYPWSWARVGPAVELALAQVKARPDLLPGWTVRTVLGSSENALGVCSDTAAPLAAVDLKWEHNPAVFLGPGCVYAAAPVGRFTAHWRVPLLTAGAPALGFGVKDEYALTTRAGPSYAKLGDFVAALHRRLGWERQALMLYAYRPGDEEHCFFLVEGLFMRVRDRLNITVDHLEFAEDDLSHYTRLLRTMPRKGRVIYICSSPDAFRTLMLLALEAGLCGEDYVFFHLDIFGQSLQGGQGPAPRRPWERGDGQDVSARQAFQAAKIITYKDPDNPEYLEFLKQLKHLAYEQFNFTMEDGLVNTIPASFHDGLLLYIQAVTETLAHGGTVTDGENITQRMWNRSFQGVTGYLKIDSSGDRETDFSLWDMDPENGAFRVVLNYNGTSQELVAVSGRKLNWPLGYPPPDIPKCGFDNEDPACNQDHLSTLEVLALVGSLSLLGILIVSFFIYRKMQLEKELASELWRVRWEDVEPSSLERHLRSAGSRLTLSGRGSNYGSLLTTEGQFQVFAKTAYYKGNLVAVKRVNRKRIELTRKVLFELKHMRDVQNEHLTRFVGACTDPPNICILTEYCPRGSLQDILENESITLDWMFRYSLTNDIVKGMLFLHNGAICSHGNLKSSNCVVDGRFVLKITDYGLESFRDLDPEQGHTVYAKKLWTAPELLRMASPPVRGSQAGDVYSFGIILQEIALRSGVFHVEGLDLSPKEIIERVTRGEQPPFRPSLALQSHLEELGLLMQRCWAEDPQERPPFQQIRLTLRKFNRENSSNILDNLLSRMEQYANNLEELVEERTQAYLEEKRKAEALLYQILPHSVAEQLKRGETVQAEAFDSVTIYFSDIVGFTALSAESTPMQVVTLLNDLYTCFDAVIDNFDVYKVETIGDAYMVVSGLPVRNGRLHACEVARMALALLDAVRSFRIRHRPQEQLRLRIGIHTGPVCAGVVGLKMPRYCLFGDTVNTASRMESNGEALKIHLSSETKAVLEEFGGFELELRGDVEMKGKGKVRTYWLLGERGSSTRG

SMILES | Potency
Cc1cc(NC(=O)Nc2ccc3c(ccn3C)c2)sn1 | inactive
CC(C)(C=O)Cc1cc(C(C)(C)C)c(O)c(C(C)(C)C)c1 | inactive
NC(=O)C(=O)O | inactive
O=C(O)CC1CCCc2ccccc2C1O (stereo unspecified) | inactive
Nc1nc(Nc2ccccc2)nc2c1ncn2[C@@H]1O[C@H](CO)[C@@H](O)[C@H]1O | inactive
NCCCS(=O)(=O)O | inactive
CCCN(CC1CC1)c1nc(C)nc(Nc2c(Cl)cc(Cl)cc2Cl)c1Cl | inactive
O=C1NC(=O)/C(=C/c2ccc(-c3ccc(F)cc3O)o2)S1 | inactive
O=C(c1ccc(OCCCc2cnc[nH]2)cc1)C1CC1 | inactive
Nc1nc(SCc2ccc([N+](=O)[O-])cc2)c2ncn([C@@H]3O[C@H](CO)[C@@H](O)[C@H]3O)c2n1 | inactive
c1cnc2c(c1)ccc1cccnc12 | inactive
CC(C)NC[C@@H](O)c1ccc(O)c(O)c1 | inactive
O=c1[nH]c2cc([N+](=O)[O-])c([N+](=O)[O-])cc2[nH]c1=O | inactive
CC(=O)N[C@H](C(=O)O)C(C)(C)SN=O | inactive
CC[C@@H](C)[C@H]1O[C@]2(CC[C@H]1C)C[C@@H]1C[C@@H](CC=C(C)[C@@H](O[C@H]3C[C@H](OC)[C@@H](O[C@H]4C[C@H](OC)[C@@H](O)[C@H](C)O4)[C@H](C)O3)[C@@H](C)C=CC=C3CO[C@@H]4[C@H](O)C(C)=C[C@@H](C(=O)O1)[C@]34O)O2 | inactive
Clc1ccc(N2CCN(Cc3c[nH]c4ncccc34)CC2)cc1 | inactive
COc1cc(SC)ccc1C(=O)N1CCC(Cc2ccccc2)CC1 | inactive
COc1ccc2c(c1)CCC1C2CC[C@@]2(C)C1CC[C@@H]2NCCCCCCN1C(=O)CCC1=O (stereo partly specified) | inactive
CC1CN(S(=O)(=O)c2cccc3cnccc23)CCN1 (stereo unspecified) | inactive

SMILES | Potency
COC1=C(OC)C(=O)c2ccccc2C1=O | inactive
CN(C)c1nc(N)c(C(=O)N=C(N)N)nc1Cl | inactive
NCCCCCCCCCCN | inactive
COc1cccc(C(=O)NCCN2CCN(c3ccc(Cl)cc3)CC2)c1 | inactive
CN1CCc2ccccc2Cc2[nH]c3ccccc3c2CC1 | inactive
CC(C)NCC(O)COc1cccc2ccccc12 (stereo unspecified) | inactive
NC(N)=NC(=O)c1nc(Cl)c(N2CCCCCC2)nc1N | inactive
O=C(Nc1ccccc1)c1cc([N+](=O)[O-])ccc1Cl | inactive
Cn1cc(C2=C(c3ccc(Cl)cc3Cl)C(=O)NC2=O)c2ccccc21 | inactive
CCCCCCCC/C=C\CCCCCCCC(=O)NCCO | inactive
C[C@@H](CN1CCC(Cc2ccccc2)CC1)[C@@H](O)c1ccc(O)cc1 | inactive
Oc1cc2c(cc1O)CN(C(=S)NCCc1ccc(Cl)cc1)CCC2 | inactive
O=C(CCCCCN1CCN(c2ccccc2-c2ccccc2)CC1)NC1CCCc2ccccc21 (stereo unspecified) | inactive
COC(=O)c1c(C)[nH]c(C)c1C(=O)c1ccccc1Cc1ccccc1 | inactive
CC(C)NC[C@H](O)COc1cccc2[nH]ccc12 | inactive
OC[C@H]1O[C@@H](n2cnc3c(NC4CCCCC4)ncnc32)[C@H](O)[C@@H]1O | inactive
O=C(/C=C/c1ccc(O)c(O)c1)OCCc1ccccc1 | inactive
CCCCCCCCCCCCCCCC(=O)OC(CC(=O)O)C[N+](C)(C)C (stereo unspecified) | inactive
COc1cccc(OC)c1OCCNCC1COc2ccccc2O1 (stereo unspecified) | inactive

Target: Atrial natriuretic peptide receptor 2 (Homo sapiens) (UniProt P20594)
Sequence (P20594 whole entry, looked up): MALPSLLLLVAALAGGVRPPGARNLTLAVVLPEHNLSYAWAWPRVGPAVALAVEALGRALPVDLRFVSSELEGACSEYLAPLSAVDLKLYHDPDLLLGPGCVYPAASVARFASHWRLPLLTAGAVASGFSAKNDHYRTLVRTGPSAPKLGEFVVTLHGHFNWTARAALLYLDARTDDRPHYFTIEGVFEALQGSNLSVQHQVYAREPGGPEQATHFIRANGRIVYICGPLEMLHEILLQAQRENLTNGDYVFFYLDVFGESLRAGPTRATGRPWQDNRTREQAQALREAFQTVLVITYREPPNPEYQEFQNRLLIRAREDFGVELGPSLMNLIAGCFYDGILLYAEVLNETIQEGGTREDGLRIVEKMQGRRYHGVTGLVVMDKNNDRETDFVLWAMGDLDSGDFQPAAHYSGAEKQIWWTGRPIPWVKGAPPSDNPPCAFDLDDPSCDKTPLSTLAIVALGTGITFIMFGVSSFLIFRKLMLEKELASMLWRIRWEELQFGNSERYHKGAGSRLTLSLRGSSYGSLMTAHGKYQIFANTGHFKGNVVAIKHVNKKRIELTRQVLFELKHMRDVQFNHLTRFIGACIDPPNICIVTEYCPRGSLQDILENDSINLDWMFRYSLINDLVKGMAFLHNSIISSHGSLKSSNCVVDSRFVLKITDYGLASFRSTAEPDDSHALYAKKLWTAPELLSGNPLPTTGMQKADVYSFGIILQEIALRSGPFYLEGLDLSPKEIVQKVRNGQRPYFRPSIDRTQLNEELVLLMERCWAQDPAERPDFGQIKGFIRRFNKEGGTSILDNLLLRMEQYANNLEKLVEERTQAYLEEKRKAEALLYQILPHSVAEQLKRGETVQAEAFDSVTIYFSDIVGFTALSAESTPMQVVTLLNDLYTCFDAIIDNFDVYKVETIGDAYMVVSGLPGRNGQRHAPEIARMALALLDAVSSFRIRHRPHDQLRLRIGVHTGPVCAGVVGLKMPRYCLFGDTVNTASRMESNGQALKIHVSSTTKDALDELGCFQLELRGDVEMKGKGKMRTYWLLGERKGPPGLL
Assay: Natriuretic polypeptide receptor (hNpr2) antagonism - Pilot subtype selectivity assay (AID 1347050)
Conditions: NPR2-expressing cells, cGMP antagonist-mode read-out; series mostly up to 38.3 µM
How it was run: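 HEK293 cells expressing hNpr2 and a GloSensor cGMP luciferase sensor, 1500/well, preloaded 2 h with 2% GloSensor reagent, compound 30 min, then 1 nM hNppC for 20 min. Antagonism from luminescence after versus baseline pre-read; LOPAC in 1:5 titrations.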

SMILES | Potency
Cc1cc(NC(=O)Nc2ccc3c(ccn3C)c2)sn1 | inactive
CC(C)(C=O)Cc1cc(C(C)(C)C)c(O)c(C(C)(C)C)c1 | inactive
NC(=O)C(=O)O | inactive
O=C(O)CC1CCCc2ccccc2C1O (stereo unspecified) | inactive
Nc1nc(Nc2ccccc2)nc2c1ncn2[C@@H]1O[C@H](CO)[C@@H](O)[C@H]1O | inactive
NCCCS(=O)(=O)O | inactive
CCCN(CC1CC1)c1nc(C)nc(Nc2c(Cl)cc(Cl)cc2Cl)c1Cl | inactive
O=C1NC(=O)/C(=C/c2ccc(-c3ccc(F)cc3O)o2)S1 | inactive
O=C(c1ccc(OCCCc2cnc[nH]2)cc1)C1CC1 | inactive
Nc1nc(SCc2ccc([N+](=O)[O-])cc2)c2ncn([C@@H]3O[C@H](CO)[C@@H](O)[C@H]3O)c2n1 | inactive
c1cnc2c(c1)ccc1cccnc12 | inactive
CC(C)NC[C@@H](O)c1ccc(O)c(O)c1 | inactive
O=c1[nH]c2cc([N+](=O)[O-])c([N+](=O)[O-])cc2[nH]c1=O | inactive
CC(=O)N[C@H](C(=O)O)C(C)(C)SN=O | inactive
CC[C@@H](C)[C@H]1O[C@]2(CC[C@H]1C)C[C@@H]1C[C@@H](CC=C(C)[C@@H](O[C@H]3C[C@H](OC)[C@@H](O[C@H]4C[C@H](OC)[C@@H](O)[C@H](C)O4)[C@H](C)O3)[C@@H](C)C=CC=C3CO[C@@H]4[C@H](O)C(C)=C[C@@H](C(=O)O1)[C@]34O)O2 | inactive
Clc1ccc(N2CCN(Cc3c[nH]c4ncccc34)CC2)cc1 | inactive
COc1cc(SC)ccc1C(=O)N1CCC(Cc2ccccc2)CC1 | inactive
COc1ccc2c(c1)CCC1C2CC[C@@]2(C)C1CC[C@@H]2NCCCCCCN1C(=O)CCC1=O (stereo partly specified) | inactive
CC1CN(S(=O)(=O)c2cccc3cnccc23)CCN1 (stereo unspecified) | inactive

SMILES | Potency
COC1=C(OC)C(=O)c2ccccc2C1=O | inactive
CN(C)c1nc(N)c(C(=O)N=C(N)N)nc1Cl | inactive
NCCCCCCCCCCN | inactive
COc1cccc(C(=O)NCCN2CCN(c3ccc(Cl)cc3)CC2)c1 | inactive
CN1CCc2ccccc2Cc2[nH]c3ccccc3c2CC1 | inactive
CC(C)NCC(O)COc1cccc2ccccc12 (stereo unspecified) | inactive
NC(N)=NC(=O)c1nc(Cl)c(N2CCCCCC2)nc1N | inactive
O=C(Nc1ccccc1)c1cc([N+](=O)[O-])ccc1Cl | inactive
Cn1cc(C2=C(c3ccc(Cl)cc3Cl)C(=O)NC2=O)c2ccccc21 | inactive
CCCCCCCC/C=C\CCCCCCCC(=O)NCCO | inactive
C[C@@H](CN1CCC(Cc2ccccc2)CC1)[C@@H](O)c1ccc(O)cc1 | inactive
Oc1cc2c(cc1O)CN(C(=S)NCCc1ccc(Cl)cc1)CCC2 | inactive
O=C(CCCCCN1CCN(c2ccccc2-c2ccccc2)CC1)NC1CCCc2ccccc21 (stereo unspecified) | inactive
COC(=O)c1c(C)[nH]c(C)c1C(=O)c1ccccc1Cc1ccccc1 | inactive
CC(C)NC[C@H](O)COc1cccc2[nH]ccc12 | inactive
OC[C@H]1O[C@@H](n2cnc3c(NC4CCCCC4)ncnc32)[C@H](O)[C@@H]1O | inactive
O=C(/C=C/c1ccc(O)c(O)c1)OCCc1ccccc1 | inactive
CCCCCCCCCCCCCCCC(=O)OC(CC(=O)O)C[N+](C)(C)C (stereo unspecified) | inactive
COc1cccc(OC)c1OCCNCC1COc2ccccc2O1 (stereo unspecified) | inactive
